DT40 TDP1 CPT – DT40-hTDP1 cell growth loss with CPT. chicken DT40 Tdp1-/-;hTDP1 cells + 20 nM CPT, ATP luminescence, 48 h. Potency, µM (top dose mostly 46.2 µM), hits mostly inhibitors. actives 12% (n = 420,000); further: nearly all actives have a fitted effect of over 55% in size
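Chicken DT40 Tdp1-/- cells complemented with human TDP1, 400 cells/well, exposed to compounds plus 20 nM camptothecin for at least 48 h at 37 C; viability read as ATP content by CellTiter-Glo luminescence.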
DT40 TDP1 no CPT – qHTS for Inhibitors of human tyrosyl-DNA phosphodiesterase 1 (TDP1): qHTS in cells in absence of CPT; actives 15% (n = 420,000); Potency, µM (doses to about 46.2 µM), hits mostly inhibitors; DT40 Tdp1-/- hTDP1 cells, no CPT, ATP luminescence, 48 h; further: nearly all actives have a fitted effect of over 55% in size
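DT40 Tdp1-/-;hTDP1 cells, no CPT (DMSO vehicle only), 400 cells/well; compounds pin-transferred; ≥48 hr, 37 °C; CellTiter-Glo 30 min RT dark, luminescence read.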
Gal4-VP16 FLuc – inhibits Gal4-VP16 luciferase reporter, ROR gamma counter-screen; Drosophila S2 Gal4-VP16 UAS-luciferase, luminescence, 20 h; Potency, µM (series often up to 53.6 µM), most hits filed as inhibitors; actives 3.5% (n = 310,000);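 further: Gal4-VP16 expression switched on by copper sulfate through the metallothionein promoter; nearly all actives have a fitted effect of over 50% in size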
TDP1 block – inhibitors of human tyrosyl-DNA phosphodiesterase TDP1. recombinant TDP1, AlphaScreen DNA substrate cleavage. actives 0.28% (n = 350,000). Potency, µM (highest dose often 130 µM), actives largely listed as inhibitors; further: nearly all actives have a fitted effect of over 40% in size
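Tdp1 1 nM final; 15 min RT w/ cpd; substrate 15 nM, 5 min; beads 10 ug/ml, 10 min; AlphaScreen read. Neg ctrl: no enzyme.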
RORg inh – inhibitors of mouse ROR gamma transcriptional activity. P51450. Drosophila S2 Gal4-RORgamma UAS-luciferase reporter, 20 h. Potency, µM (top dose mostly 53.6 µM), most hits filed as inhibitors. actives 5.4% (n = 310,000); further: nearly all actives have a fitted effect of over 60% in size
Target sequence (P51450 whole entry, looked up, the tested form may be a part): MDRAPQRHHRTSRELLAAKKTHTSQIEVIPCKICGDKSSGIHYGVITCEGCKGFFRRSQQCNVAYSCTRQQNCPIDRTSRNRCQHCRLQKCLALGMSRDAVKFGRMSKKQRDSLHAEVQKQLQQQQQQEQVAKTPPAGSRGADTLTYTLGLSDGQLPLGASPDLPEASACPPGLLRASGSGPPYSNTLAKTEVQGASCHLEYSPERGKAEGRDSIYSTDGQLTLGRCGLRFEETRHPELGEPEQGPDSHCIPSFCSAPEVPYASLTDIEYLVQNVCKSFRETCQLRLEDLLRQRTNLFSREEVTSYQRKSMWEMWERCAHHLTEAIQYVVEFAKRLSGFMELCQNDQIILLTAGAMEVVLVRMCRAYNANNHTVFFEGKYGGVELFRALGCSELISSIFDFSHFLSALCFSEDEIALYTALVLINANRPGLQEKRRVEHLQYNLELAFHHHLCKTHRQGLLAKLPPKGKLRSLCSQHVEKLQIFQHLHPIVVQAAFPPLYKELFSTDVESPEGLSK
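Using a luciferase readout, inhibitors were identified by reduced reporter activity in Drosophila cells coexpressing a copper-inducible Gal4–ROR gamma fusion and UAS-driven Photinus luciferase, incubated 20 hr after 700 uM copper sulfate.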
Hits are given with their value; . = inactive; ? = inconclusive; / = not tested or not shown; ! = repeats disagree; [ ] = another dose, or the depositor's remark. Rows were chosen to be rich in hits. Some 19% of all compounds tested hit in one or more screens of this group. The call rests on the fitted dose curve; in most records, active means well fitted curve in the direction sought with a large enough effect; inconclusive means small, poorly fitted or top-dose-only effect, or another doubt; inactive means no such curve, though single readings can be large; an effect the other way counts as inactive or inconclusive.

SMILES | DT40 TDP1 CPT | DT40 TDP1 no CPT | Gal4-VP16 FLuc | TDP1 block | RORg inh
O=C1NC(=S)SC1=Cc1cc(Br)ccc1O | 29µM | . | / | / | /
Oc1ccc(N=Nc2ccc3ccccc3c2)cc1 | . | . | ? | / | 6.31µM
O=C(/C(=C/c1cccnc1)n1ccnc1)c1ccc(Cl)cc1Cl | 16µM | 15µM | . | . | .
CCOc1cccc(C2Nc3ccccc3-c3cc(C)nn32)c1O (stereo not given) | . | . | / | . | /
CCOC(=O)c1ccc(NC(=O)CN2C(=O)NC3(CCCCCCC3)C2=O)cc1 | 14.6µM | ? | / | . | /
O=S(=O)(c1ccc(Br)cc1)N1CCN(c2cc(-c3ccccc3)nc3ncnn23)CC1 | 13µM | 25.9µM | . | . | .
COCOCCn1cc(CN2CCS(=O)(=O)N(Cc3ccc(-c4cccc(N(C)C)c4)cc3)C(C(C)C)C2=O)nn1 (stereo not given) | 15µM | 21µM | / | / | /
Cc1ccc(O)c(C(=O)c2cc(C#N)c(=O)n(Cc3ccccc3)c2)c1 | 16µM | 9.2µM | .[10 µM] | . | ?
ClC(=Nc1cccc2ccccc12)N(c1ccccc1)c1ccccc1 | 17.8µM | 11.2µM | / | / | /
CCOc1ccccc1NC(=O)CSc1cn(CC(=O)N2CCCCCC2)c2ccccc12 | ? | 26µM | / | . | /
O=C(NCc1ccc2c(c1)CCN2C(=O)c1ccc(Cl)cc1)c1cccc(F)c1 | . | . | / | . | /
O=C(CNC(=O)/C=C/c1ccccc1)N=Nc1c(O)n(Cc2ccccc2)c2ccccc12 | / | / | . | . | .
Cc1ccc(-c2csc(Nc3ccc(C(=O)O)cc3)[n+]2Cc2ccccc2)cc1 | . | ? | .[10 µM] | . | .
CC(=O)C(=Nc1ccccc1Cl)NNc1ccc(Cl)cc1 | ? | ? | . | . | ?
COc1ccccc1NC(=O)CSc1nnc(COc2ccc(Cl)cc2)n1Cc1ccco1 | 21µM | 15µM | . | . | .
CCCCCNC(=O)C(C#N)c1nc2ccccc2nc1N1CCCC1 (stereo not given) | . | ? | . | . | .
COc1ccc(C2Nc3ccccc3C(=O)N2Cc2ccco2)cc1COc1ccc([N+](=O)[O-])cc1 (stereo not given) | ? | 23µM | . | . | .
CCc1ccc(CC2S/C(=C(\C#N)C(C)=O)NC2=O)cc1 (stereo not given) | 1.64µM | 2.31µM | . | . | .
Cc1nc2ccccc2c2c1C(=O)NC2=O | / | / | . | / | .
COc1ccc(NC(=O)c2ccc3nccnc3c2)cc1 | ? | ? | . | . | .
Cc1ccc(-c2ccc(C(=O)Nc3ccccc3)o2)c2ccccc12 | ? | ? | ? | . | ?
O=C(Cc1nc(-c2ccc([N+](=O)[O-])cc2)cs1)Nc1ccccc1 | 22.4µM | 15.8µM | . | . | .
CC1(C)SC2[C@@H](N=CN3CCCCCC3)C(=O)N2[C@H]1C(=O)O (stereo not given in full) | / | / | . | . | .[10 µM]
CC(C)=CCC/C(C)=C/CNC(=O)C[C@H]1C[C@H](C(=O)N2CCOCC2)[C@@]2(C)c3[nH]c4ccc(Cl)cc4c3CCN2C1=O | 23µM | ? | / | . | /
CC1CN(C(=O)N2CCC(C(=O)NCCC3=CCCCC3)CC2)c2ccccc2O1 (stereo not given) | . | ? | / | . | /
SMILES | DT40 TDP1 CPT | DT40 TDP1 no CPT | Gal4-VP16 FLuc | TDP1 block | RORg inh
O=C1CN(C(=O)c2ccco2)c2ccccc2N1 | . | . | . | . | .
Oc1c(Br)cc(Br)cc1C=Nc1cccnc1 | ? | 21µM | . | / | .
Cc1c(Cl)cccc1NC(=O)Cn1nc(C(F)(F)F)c2c1CCC2 | . | . | / | . | /
CCN(c1ccccc1)S(=O)(=O)c1ccc(C(=O)Nc2nnc(-c3ccco3)o2)cc1 | ? | 18µM | . | . | 0.1µM
CCO[C@@H]1OC(C(=O)NCc2nc3ccccc3[nH]2)=C[C@H](c2coc3ccccc3c2=O)[C@H]1CCCO | . | . | / | / | /
Cc1ccc(S(=O)(=O)Cc2ccc(C(=O)NCCc3ccc(Cl)cc3)o2)cc1 | 16µM | 29µM | / | . | /
COc1ccc(NC(=S)N2CCN(Cc3cccc(F)c3)CC2)c(OC)c1 | 23µM | 21µM | . | . | ?
O=C(NCCCN1CCN(c2ccc(F)cc2)CC1)c1cc2c(Cl)nc3ccccc3c2s1 | 7.3µM | 4.6µM | / | . | /
Brc1ccccc1-c1nc2c3ccccc3ncn2n1 | ? | ? | / | . | /
O=C(C1=C[C@H](c2ccccc2)C[C@H](OCc2ccc(CO)cc2)O1)N1CCN(Cc2ccccc2)CC1 | ? | ? | . | . | .
O=C(O)c1c(-c2ccccc2)oc2ccc(OCc3ccc(Cl)c(Cl)c3)cc12 | ? | ? | / | .[12.3 µM] | /
COCCNC(=S)N(CCc1c(C)[nH]c2ccc(F)cc12)Cc1ccc(C)cc1 | ? | 18µM | ? | / | ?
CC#CC[N+](C)(C)CCCCCCCCCCCC | 0.58µM | 0.46µM | 7.1µM | . | ?
COc1ccc(-c2nnn(CC(=O)NC3CCCc4ccccc43)n2)cc1OC (stereo not given) | . | ? | . | . | .
Cc1cnc(C(=O)Nc2ccc(C)c(S(=O)(=O)N(C)C)c2)cn1 | ? | 15µM | . | . | .
Cc1nn(Cc2c(F)c(F)c(F)c(F)c2F)c(C)c1NC(=O)c1cccc(COc2ccccc2Cl)c1 | ? | ? | . | . | .
Cc1ccc(-c2csc(C3C(N)=NC(S)=C(C#N)C34CCCCC4)n2)cc1 (stereo not given) | ? | ? | ? | . | 5µM
COCCNC(=O)Cn1nc(C)c2c(C)n(-c3ccc(C)cc3)nc2c1=O | . | . | / | . | /
COc1ccc(-n2c(SCC(=O)NCc3cccs3)nc3[nH]ncc3c2=O)cc1 | . | . | . | . | .
COCCNC(=S)N(CCc1c(C)[nH]c2ccc(OC)cc12)Cc1ccco1 | ? | ? | . | / | .
COc1cccc(/C=C/C(=O)Nc2ccc3nc4n(c(=O)c3c2)CCCC4)c1OC | 21µM | 18µM | ? | . | .
C#CCN(C[C@@H]1[C@@H](OC(=O)NCCCCCC)[C@@H](OC(=O)NCCCCCC)Cn2c(=O)ccc(=O)n21)S(=O)(=O)c1ccc(C)cc1 | 4.6µM | 3.3µM | / | / | /
O=C(Nc1cccnc1)c1cc2c(s1)-c1ccccc1OC2 | ? | ? | . | / | 4.5µM
C=CCN1C(=O)C(CCCC)NC1=S (stereo not given) | . | . | ? | . | ?
COc1cccc([C@@H]2Oc3ccc(OC)cc3/C(=N/O[C@@H](C)CN3CCCc4nc(C)c(C)cc43)[C@@H]2O)c1 | / | / | .[10 µM] | .[21 µM] | .[10 µM]
Cc1cc(C(=O)OCC(=O)NC2CCS(=O)(=O)C2)c(C)n1-c1ccccc1 (stereo not given) | ? | 11.6µM | . | . | ?
